High-throughput results (PubChem)
A selection: hits, their analogues and other compounds. The true share with any hit is near 9.3%.
HCV inh – qHTS Assay for Inhibitors of Hepatitis C Virus (HCV) | Huh7.5.1 HCVcc-Cre infection, luciferase reporter, 44 h | Potency, µM (doses to about 41.8 µM), for the others: at the highest dose activity change, negative = inhibition, usual class: inhibitors | 340,000 tested, 3.4% active | AID 651820, 2012; further: potency means the concentration at half of the fitted maximal effect
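A cell-based infection assay in which seeded cells (1,000 per well) receive test compound after 4 h, are inoculated with HCVcc-Cre at approximately 0.5 moi, and are incubated 44 h before luminescence detection.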
HCMV antiviral – qHTS Assay for inhibitors of the human cytomegalovirus (HCMV) | HFF cells, HCMV-luciferase reporter, 72 h; stronger effect = lower value | 410,000 tested, 4.5% active | activity change, negative = inhibition, % at 57.5 µM; in the data active means activity change below about -60%; inconclusive means no clear call, values can overlap the other calls; inactive means above about -39%
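After 16 h attachment at 37C, HFF cells received test compound and HCMV-luciferase (1 PFU/cell); reporter luminescence read 72 h later, data normalized against buffer-only and known inhibitor Salinomycin.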
Vaccinia mCherry – qHTS for Stage-Specific Inhibitors of Vaccinia Orthopoxvirus: mCherry Reporter Primary qHTS; Vaccinia virus mCherry reporter infection, fluorescence; Potency, µM (top dose mostly 36.5 µM), for inactives: at the highest dose activity change, negative = inhibition, hits mostly inhibitors; 310,000 tested, 0.63% active; calls by dose curve; tested in A549 cells; further: potency means the concentration at half of the fitted maximal effect; nearly all actives have a fitted effect of over 35% in size
FMDV inh – High Throughput Screening for Foot and Mouth Disease Virus Antivirals; 410,000 tested, 1.2% active; FMDV antiviral cell-based qHTS; Potency, µM (titrated, usually from 57.9 µM), without a hit: top-dose activity change, negative = inhibition, hits mostly inhibitors; calls by dose curve; tested in HEK293T cells; further: read-out not given here; potency means the concentration at half of the fitted maximal effect; nearly all actives have a fitted effect of over 45% in size
Vaccinia Venus – qHTS for Stage-Specific Inhibitors of Vaccinia Orthopoxvirus: Venus Reporter Primary qHTS; Vaccinia virus Venus reporter expression, fluorescence; Potency, µM (titrated, usually from 36.5 µM), for inactives: top-dose activity change, negative = inhibition, actives largely listed as inhibitors; 330,000 tested, 0.46% active; AID 720580, 2013; calls by dose curve; tested in A549 cells; further: potency means the concentration at half of the fitted maximal effect; nearly all actives have a fitted effect of over 30% in size
Sm TGR inh – qHTS Assay for the Inhibitors of Schistosoma Mansoni Peroxiredoxins; purified TGR, DTNB reduction, TNB absorbance 405 nm; Potency, µM (titrated, usually from 114 µM), inactives show at the top dose activity change, negative = inhibition, most hits filed as inhibitors; 360,000 tested, 3% active; AID 485364, 2010; further: potency means the concentration at half of the fitted maximal effect; nearly all actives have a fitted effect of over 60% in size
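Kinetic colorimetric format: TGR-catalysed, NADPH-driven DTNB reduction monitored via TNB absorbance. Enzyme dispensed at 20 nM; compound exposure 15 min at room temperature before reaction start.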
* hit, by the source's call; i = inactive; ? = inconclusive; . = not tested or not shown; ! = repeats disagree; [ ] = dose if it differs, or a comment. Unless noted, the call rests on the fitted dose curve; in most records, active means well fitted curve in the direction sought with a large enough effect; inconclusive means small, poorly fitted or top-dose-only effect, or another doubt; inactive means no such curve, though single readings can be large; an effect the other way counts as inactive or inconclusive. On the % scale 0 is the no-effect control and ±100 the full control effect.

SMILES	HCV inh	HCMV antiviral	Vaccinia mCherry	FMDV inh	Vaccinia Venus	Sm TGR inh
C/C(=N\NC(=O)c1ccc(Cl)c(Cl)c1)c1ccc(Br)s1	?	-83.3*	-19.7%	-11.7%	-13.2%	4.5%
Cn1nccc1C(=O)Nc1ccn(C23CC4CC(CC(C4)C2)C3)n1	?	-81.3*	-26.4%	?	-20.4%	-8.6%
CCOc1[nH]n(-c2ccccc2)c(=O)c1C=Nc1ccccc1	-9.7%	?	.	-8.3%	.	-0.1%
O=C(CCC(=O)OCC(=O)c1ccc(Cl)cc1)NC1CCCCC1	4.2%	-105.0*	.	9.6%	.	-21.1%
CC(C)SCc1cc(N2CCCC2)nc(-c2ccccc2)n1	-0.3%	-33.5	-0.2%	-20.7%	-0.2%	-2.2%
Cc1ccc(NC(=O)c2cccc(OCc3c(C)noc3C)c2)cc1S(=O)(=O)Nc1ccccc1Cl	?	-65.9*	-18.9%	31.9%	-28.9%	-1.8%
Cc1ccc(OCC(=O)NC(=S)Nc2ccccn2)c(Br)c1	18.0%	-62.5*	i	15.8µM*	-10.3%	-2.7%
c1ccc(N2CCN(c3ncnc4c3oc3ccccc34)CC2)cc1	1.0%	-28.9	i	35.5µM*	-7.0%	-14.6%
CC[C@@H](CC1CCCCC1)C(=O)N(Cc1ccccc1)c1ccccc1	10µM*	?	?	?	-10.6%	.
COc1cc(CN2CCN(S(=O)(=O)c3ccccc3)CC2)cc(OC)c1O	.	17.5	-13.9%	-19.5%	2.6%	4.47µM*
Cc1ccc(Cn2c(=O)n(-c3ccccc3)c(=O)c3ccc(C(=O)NCc4ccco4)cc32)cc1	5.8%[8.37 µM]	-60.9*	?	48.0%	?	2.1%
COC(=O)C1=COC(C)C2CN3CCc4c([nH]c5ccccc45)C3CC12 (centres undefined)	-69.2%	.	-2.8%	-13.0%	17.7%	79.4µM*
CCOc1ccc(C(=O)Nc2ccc3nc(Nc4cccc(C(F)(F)F)c4)cc(C)c3c2)cc1OCC	.	-62.5*	2.9%	0.0%	-5.7%	-1.3%
Cc1ccc2c(c1)sc(-c1ccc(N(C)C)cc1)[n+]2C	3.55µM*	-95.6*	?	?	?	-0.8%
CCC(=O)NC(c1cccs1)c1cc([N+](=O)[O-])c2cccnc2c1OC (centres undefined)	.	-86.5*	.	-7.0%	.	39.8µM*
Cc1[nH]nc2nc(SCC(=O)NC3CCCCC3)n(-c3ccc(Br)cc3)c(=N)c12	?	-88.7*	.	?	.	-11.5%
CCCC1OC2CC3C4CCC5=CC(=O)C=CC5(C)C4C(O)CC3(C)C2(C(=O)CO)O1 (centres undefined)	.	.	.	-20.0%	.	.
COc1cc(C(=O)OCCN2CCOCC2)cc(OC)c1OC	15.4%	48.3	-0.9%	.	-8.5%	1.9%
CCOc1ccc(Cl)cc1C1=CC(=O)C[C@H](c2ccc(OC)cc2)C1	8.91µM*	-38.7	i	0.0%	-24.8%	-3.0%
CCCOc1ccc(CNC(=O)C(C)n2nc(C)n3c(cc4occc43)c2=O)cc1 (centres undefined)	.	-33.6	-8.8%	-17.5%	-13.3%	-13.2%
CCCCC(=O)N1CCN(c2nc3ccc(Cl)cc3s2)CC1	7.94µM*	?	-14.1%	3.5%	-6.1%	-24.8%
N#C/C(=C/c1ccco1)C(N)=S	8.0%	-4.2	i	-4.3%	-17.3%	-0.9%
COc1ccc(-c2cc(C(F)(F)F)n3nc(C(=O)NCc4ccco4)cc3n2)cc1	?	-34.7	-9.7%	.	-14.9%	?
CCOc1ccc(S(=O)(=O)Nc2cc(Sc3ncn[nH]3)c3oc(=O)sc3c2)cc1	.	.	.	.	.	-14.9%
Cc1c(Cl)cccc1NC(=S)NCCN1CCOCC1	5.6%	37.9	i	-3.4%	-5.0%	0.2%
SMILES	HCV inh	HCMV antiviral	Vaccinia mCherry	FMDV inh	Vaccinia Venus	Sm TGR inh
CCOC(=O)C1CCN(C(c2cccs2)c2sc3nc(C)nn3c2O)CC1 (centres undefined)	-6.6%	-61.9*	i	-12.1%	0.9%	-6.8%
Cc1ccc(-c2nnc(SCC(=O)N/N=C/c3ccccc3C(=O)O)n2-c2ccccc2)cc1	.	14.5	.	.	.	7.3%
O=C(COC(=O)c1ccc(S(=O)(=O)N2CCCC2)cc1)Nc1cccnc1Cl	-5.4%	-6.5	i	-7.6%	-16.1%	-12.8%
CC(=O)N1c2ccccc2C(C)CC12CCCCC2 (centres undefined)	25.8%	-21.1	-11.4%	?	-3.6%	-1.0%
O=C(CC(=O)Nc1ccccc1[N+](=O)[O-])Nc1ccccc1[N+](=O)[O-]	-4.1%	-65.1*	-15.6%	-14.0%	-19.3%	89.1µM*
COc1ccc(N/C=C2\C(=O)CCc3c2oc2cc(Cl)c(O)c(Cl)c32)cc1	-7.9%	-61.9*	.	-24.4%	.	35.5µM*
Cc1[nH]c2ccccc2c1C1(O)C(=O)Nc2ccc(Cl)cc21 (centres undefined)	.	2.8	12.6%	-8.7%	14.6%	-17.6%
COc1ccc(-n2cc(C(=O)c3cc4ccccc4oc3=O)c(C(C)=O)n2)cc1	-3.5%	-67.2*	.	12.8%	.	-25.7%
O=C(NCc1cccs1)[C@@H]1CCCN1S(=O)(=O)c1ccccc1F	6.7%	-32.3	i	0.0%	2.0%	.
COc1ccc2c(c[n+](C)c3c4cc5c(cc4ccc23)OCO5)c1OC	.	.	?	10µM*	?	.
CCOC(=O)[C@]12CCC=C1N(Cc1ccco1)C(=O)[C@H](CC(=O)N1CCCCC1)C2	.	4.7	19.5%	-15.2%	-1.7%	.
COc1ccccc1NC(=S)NCc1cccs1	15.6%	15.2	-19.4%	46.7%	-4.0%	?
Cn1c(Cl)cnc1C1CC(=O)c2cc(Cl)ccc2O1 (centres undefined)	?	-95.7*	-1.8%	20µM*	-13.6%	-22.4%
CCOc1ccccc1OCC(=O)Nc1cccc(S(=O)(=O)N2CCCCCC2)c1	?	0.5	-22.6%	-41.1%	-21.9%	-4.5%
COCc1ccc(C(=O)NC2CCCc3c2cnn3-c2cc(C)cc(C)c2)s1 (centres undefined)	12.6µM*	?	i[7.34 µM]	-19.2%	2.7%[7.34 µM]	-16.2%
Cc1oc(-c2ccccc2Cl)nc1CS(=O)CC(=O)NCc1ccc(Cl)cc1 (centres undefined)	-26.1%	-29.8	-10.3%	4.2%	-18.4%	-4.2%
